Measured values reported in the supplement of paper PMC10849652.
The full data set covers some 7,900 targets. This sample favours those with a hit. About 0.6% of all pairs of compound and target were hits.

Legend:
Test in all cases: log2 fold change, soluble protein after heating vs DMSO (PISA); higher = thermal stabilisation; K562 cells, 10 uM, 30 min; active = over 0.2 and 3.5 SD of the protein, either way, in both replicates (recomputed)
[1] = compound: NC(=O)Nc1cc(-c2cccc(F)c2)sc1C(=O)N[C@H]1CCCNC1
Outline: (§1)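 Soluble protein was quantified by TMTpro 16plex LC-MS/MS after channel sums were equalised. It was obtained as the supernatant after 21,000xg for 90 min from pooled aliquots of K562 cells (2×10^6 cells/mL, 10 μM compound, 30 min) heated for 3 min across 48°C-58°C and extracted in PBS with 0.5% NP-40 at 4°C. Thermal stability values are relative to control samples and come from duplicates. They are given as log2 fold changes.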

[2] = compound: NC(=O)c1cnc(N[C@@H]2CCCC[C@@H]2N)nc1Nc1cccc(-n2nccn2)c1
Outline: as §1

[3] = compound: NC1(c2ccc(-c3nc4ccn5c(=O)[nH]nc5c4cc3-c3ccccc3)cc2)CCC1
Outline: as §1

[4] = compound: NCC(=O)Nc1ccc(-n2nc(C(F)(F)F)cc2-c2ccc3c(ccc4ccccc43)c2)cc1
Outline: as §1

entinostat = compound: Nc1ccccc1NC(=O)c1ccc(CNC(=O)OCc2cccnc2)cc1 [entinostat]
Outline: as §1

vorinostat = compound: O=C(CCCCCCC(=O)Nc1ccccc1)NO [vorinostat]
Outline: as §1

citarinostat = compound: O=C(CCCCCCNC(=O)c1cnc(N(c2ccccc2)c2ccccc2Cl)nc1)NO [citarinostat]
Outline: as §1

silmitasertib = compound: O=C(O)c1ccc2c(c1)nc(Nc1cccc(Cl)c1)c1ccncc12 [silmitasertib]
Outline: as §1

[5] = compound: O=C1NC(=O)C(c2cnc3ccccn23)=C1c1cn2c3c(cc(F)cc13)CN(C(=O)N1CCCCC1)CC2
Outline: as §1

[6] = compound: c1cc(OCCN2CCCCC2)cc(-c2n[nH]c3ccc(-c4nnc[nH]4)cc23)c1
Outline: as §1

Measured: log2 fold change

TBRG4 (UniProt Q969Z0)
inactive: [1] -0.103 | [2] -0.172 | [3] -0.58 | [4] -0.255 | entinostat 0.214 | vorinostat 0.201 | citarinostat 0.128 | silmitasertib 0.074 | [5] -0.191 | [6] -0.086

SP100 isoform 4 (UniProt P23497)
inactive: [1] 0.03 | [2] -0.007 | [3] -0.025 | [4] -0.039 | entinostat 0.007 | vorinostat -0.046 | citarinostat -0.011 | silmitasertib 0.059 | [5] -0.051 | [6] 0.02

TGFBR1 isoform 2 (UniProt P36897)
inactive: [1] 0.029 | [2] 0.072 | [3] -0.041 | [4] 0.002 | entinostat 0.093 | vorinostat -0.083 | citarinostat 0.017 | silmitasertib 0.073 | [5] -0.052 | [6] -0.054

TAX1BP1 (UniProt Q86VP1)
Sequence of UniProt Q86VP1 (Q86VP1 whole entry, looked up): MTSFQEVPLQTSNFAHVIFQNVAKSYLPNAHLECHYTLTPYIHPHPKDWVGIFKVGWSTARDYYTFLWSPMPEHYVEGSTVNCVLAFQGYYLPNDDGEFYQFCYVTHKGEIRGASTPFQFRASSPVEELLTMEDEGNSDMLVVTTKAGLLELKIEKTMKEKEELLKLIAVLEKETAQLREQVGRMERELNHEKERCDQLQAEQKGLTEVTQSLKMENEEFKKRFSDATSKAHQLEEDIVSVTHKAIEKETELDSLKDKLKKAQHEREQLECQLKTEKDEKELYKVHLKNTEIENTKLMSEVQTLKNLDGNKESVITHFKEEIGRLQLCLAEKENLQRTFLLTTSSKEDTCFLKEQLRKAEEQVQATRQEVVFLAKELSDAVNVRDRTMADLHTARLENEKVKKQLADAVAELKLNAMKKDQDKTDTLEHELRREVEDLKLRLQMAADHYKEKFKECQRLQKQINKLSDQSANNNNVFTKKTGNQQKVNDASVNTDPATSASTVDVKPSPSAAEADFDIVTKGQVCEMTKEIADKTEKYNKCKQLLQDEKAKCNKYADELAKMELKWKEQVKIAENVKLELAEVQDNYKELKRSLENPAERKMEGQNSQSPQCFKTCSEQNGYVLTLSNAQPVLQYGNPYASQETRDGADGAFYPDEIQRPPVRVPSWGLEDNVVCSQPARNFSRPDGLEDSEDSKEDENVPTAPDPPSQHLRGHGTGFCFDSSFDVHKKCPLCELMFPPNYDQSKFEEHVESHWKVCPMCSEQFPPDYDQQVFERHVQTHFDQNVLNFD
inactive: [1] 0.028 | [2] -0.062 | [3] -0.202 | [4] -0.102 | entinostat -0.013 | vorinostat -0.183 | citarinostat 0.061 | silmitasertib 0.042 | [5] -0.011 | [6] -0.081

TIAL1 isoform 2 (UniProt Q01085)
inactive: [1] -0.014 | [2] -0.026 | [3] -0.05 | [4] -0.048 | entinostat -0.005 | vorinostat 0.025 | citarinostat -0.002 | silmitasertib -0.003 | [5] 0.003 | [6] -0.036

SNX5 (UniProt Q9Y5X3)
inactive: [1] -0.022 | [2] -0.275 | [4] -0.037 | entinostat 0.078 | vorinostat 0.108 | citarinostat 0.09 | silmitasertib -0.061 | [5] -0.006 | [6] -0.11
active: [3] -0.332

TBC1D5 isoform 2 (UniProt Q92609)
Sequence of UniProt Q92609 (Q92609 whole entry, looked up): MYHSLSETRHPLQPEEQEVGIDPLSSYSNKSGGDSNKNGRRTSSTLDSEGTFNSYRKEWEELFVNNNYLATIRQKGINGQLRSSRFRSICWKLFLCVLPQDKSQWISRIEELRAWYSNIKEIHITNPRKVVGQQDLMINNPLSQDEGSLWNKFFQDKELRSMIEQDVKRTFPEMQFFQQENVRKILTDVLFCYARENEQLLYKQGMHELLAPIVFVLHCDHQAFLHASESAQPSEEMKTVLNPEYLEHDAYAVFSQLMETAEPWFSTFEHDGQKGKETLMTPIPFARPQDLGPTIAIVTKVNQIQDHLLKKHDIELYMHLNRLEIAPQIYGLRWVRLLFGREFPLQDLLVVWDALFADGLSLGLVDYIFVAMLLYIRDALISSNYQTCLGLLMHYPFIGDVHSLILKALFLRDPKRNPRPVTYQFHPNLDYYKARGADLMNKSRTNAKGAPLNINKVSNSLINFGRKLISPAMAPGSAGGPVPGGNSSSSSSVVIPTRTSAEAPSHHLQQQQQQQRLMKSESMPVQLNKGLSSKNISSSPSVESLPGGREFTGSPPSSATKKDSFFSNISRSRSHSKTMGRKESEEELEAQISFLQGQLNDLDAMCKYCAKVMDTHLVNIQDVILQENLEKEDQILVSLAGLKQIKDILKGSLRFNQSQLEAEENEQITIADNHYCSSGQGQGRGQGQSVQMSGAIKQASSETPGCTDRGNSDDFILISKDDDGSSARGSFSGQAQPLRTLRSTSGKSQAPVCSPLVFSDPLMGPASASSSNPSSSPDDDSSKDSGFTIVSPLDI
inactive: [1] -0.006 | [2] -0.103 | [3] -0.233 | [4] -0.058 | entinostat 0.029 | vorinostat 0.086 | citarinostat 0.111 | silmitasertib 0.031 | [5] -0.076 | [6] -0.094

TAOK1 (UniProt Q7L7X3)
Sequence of UniProt Q7L7X3 (Q7L7X3 whole entry, looked up): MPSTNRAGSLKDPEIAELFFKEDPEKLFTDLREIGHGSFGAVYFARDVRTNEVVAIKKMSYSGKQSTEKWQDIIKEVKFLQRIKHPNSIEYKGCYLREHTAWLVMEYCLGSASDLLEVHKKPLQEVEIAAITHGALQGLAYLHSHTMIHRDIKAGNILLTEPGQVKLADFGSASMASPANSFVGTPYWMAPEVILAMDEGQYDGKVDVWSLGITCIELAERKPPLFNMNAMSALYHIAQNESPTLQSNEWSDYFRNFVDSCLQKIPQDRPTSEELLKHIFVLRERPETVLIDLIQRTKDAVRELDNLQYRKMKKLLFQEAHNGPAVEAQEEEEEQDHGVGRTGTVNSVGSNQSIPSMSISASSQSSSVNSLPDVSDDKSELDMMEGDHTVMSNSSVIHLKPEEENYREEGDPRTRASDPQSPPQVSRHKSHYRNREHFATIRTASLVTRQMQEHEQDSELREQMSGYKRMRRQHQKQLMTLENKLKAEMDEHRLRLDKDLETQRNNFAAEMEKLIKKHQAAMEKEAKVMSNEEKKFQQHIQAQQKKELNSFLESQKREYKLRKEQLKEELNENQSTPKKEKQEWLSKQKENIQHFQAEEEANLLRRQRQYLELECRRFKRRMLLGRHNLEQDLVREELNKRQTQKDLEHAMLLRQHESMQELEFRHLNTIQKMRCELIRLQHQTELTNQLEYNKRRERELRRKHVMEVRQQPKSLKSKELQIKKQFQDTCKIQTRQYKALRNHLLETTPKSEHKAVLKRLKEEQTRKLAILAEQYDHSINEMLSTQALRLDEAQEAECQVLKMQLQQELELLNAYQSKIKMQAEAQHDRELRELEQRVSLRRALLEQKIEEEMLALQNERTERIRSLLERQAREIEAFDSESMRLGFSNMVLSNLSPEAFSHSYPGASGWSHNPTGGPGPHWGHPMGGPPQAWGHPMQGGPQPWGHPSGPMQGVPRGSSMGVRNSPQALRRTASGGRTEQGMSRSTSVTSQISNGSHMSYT
inactive: [1] -0.043 | [2] -0.04 | [3] -0.063 | [4] -0.068 | entinostat -0.01 | vorinostat 0.048 | citarinostat 0 | silmitasertib -0.003 | [5] -0.038 | [6] -0.194

TFR2 (UniProt Q9UP52)
active: [3] -0.601
inactive: [1] -0.039 | [2] -0.004 | [4] 0.007 | entinostat 0.007 | vorinostat 0.002 | citarinostat 0.033 | silmitasertib -0.001 | [5] -0.035 | [6] -0.067

SMAP2 (UniProt Q8WU79)
inactive: [1] -0.013 | [2] 0.024 | [3] -0.043 | [4] -0.069 | entinostat -0.01 | vorinostat 0.002 | citarinostat 0.056 | silmitasertib 0.06 | [5] -0.122 | [6] -0.028

TBK1 (UniProt Q9UHD2)
inactive: [1] 0.196 | [2] 0 | [3] -0.086 | [4] -0.118 | entinostat 0.055 | vorinostat -0.025 | citarinostat 0.064 | silmitasertib 0.057 | [5] -0.014 | [6] -0.029

SPG11 (UniProt Q96JI7)
inactive: [1] -0.395 | [2] -0.138 | [3] 0.145 | [4] -0.293 | entinostat -0.25 | vorinostat -0.638 | citarinostat -0.233 | silmitasertib 0.01 | [5] 0.041 | [6] -0.219

TERF2IP (UniProt Q9NYB0)
inactive: [1] 0.009 | [2] -0.132 | [3] 0.007 | [4] -0.018 | entinostat 0.061 | vorinostat 0.041 | citarinostat 0.068 | silmitasertib 0.121 | [5] -0.051 | [6] -0.073

STAM2 (UniProt O75886)
inactive: [1] -0.111 | [2] -0.136 | [3] -0.133 | [4] -0.101 | entinostat 0.012 | vorinostat 0.04 | citarinostat 0.026 | silmitasertib 0.049 | [5] -0.041 | [6] 0.064

TARS2 (UniProt Q9BW92)
inactive: [1] 0.008 | [2] -0.018 | [4] -0.031 | entinostat 0.011 | vorinostat -0.051 | citarinostat 0.038 | silmitasertib -0.005 | [5] -0.057 | [6] -0.008
active: [3] -0.27

SNRNP27 (UniProt Q8WVK2)
Sequence of UniProt Q8WVK2 (Q8WVK2 whole entry, looked up): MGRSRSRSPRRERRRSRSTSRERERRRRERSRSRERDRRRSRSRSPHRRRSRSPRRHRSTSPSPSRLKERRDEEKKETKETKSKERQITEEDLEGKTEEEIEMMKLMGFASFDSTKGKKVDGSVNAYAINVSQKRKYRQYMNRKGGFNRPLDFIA
inactive: [1] 0.022 | [2] -0.015 | [3] -0.034 | [4] -0.043 | entinostat -0.024 | vorinostat -0.008 | citarinostat -0.003 | silmitasertib 0.06 | [5] 0.038 | [6] -0.025

STARD7 (UniProt Q9NQZ5)
active: [5] 0.341
inactive: [1] -0.048 | [2] -0.113 | [3] -0.088 | [4] 0.012 | entinostat 0.008 | vorinostat 0.114 | citarinostat 0.073 | silmitasertib -0.011 | [6] -0.089

SRSF3 (UniProt P84103)
inactive: [1] -0.05 | [2] 0.148 | [3] 0.396 | [4] 0.064 | entinostat -0.126 | vorinostat -0.026 | citarinostat -0.105 | silmitasertib -0.033 | [5] 0.194 | [6] -0.141

SRRM2 (UniProt Q9UQ35)
inactive: [1] -0.004 | [2] -0.055 | [3] 0.005 | [4] -0.036 | entinostat 0.025 | vorinostat 0.226 | citarinostat 0.071 | silmitasertib -0.141 | [5] -0.225 | [6] -0.25

TIMM21 (UniProt Q9BVV7)
inactive: [1] -0.041 | [2] -0.055 | [3] -0.087 | [4] -0.047 | entinostat -0.015 | vorinostat 0.04 | citarinostat 0.052 | silmitasertib 0.024 | [5] -0.016 | [6] -0.016

SLC44A2 isoform 2 (UniProt Q8IWA5)
inactive: [1] -0.086 | [2] 0.168 | [3] 0.128 | [4] 0.05 | entinostat -0.06 | vorinostat -0.006 | citarinostat 0.091 | silmitasertib -0.071 | [5] -0.075 | [6] -0.289

SNX6 (UniProt Q9UNH7)
active: [2] -0.376 | [3] -0.403
inactive: [1] -0.027 | [4] 0.007 | entinostat 0.075 | vorinostat 0.15 | citarinostat 0.064 | silmitasertib -0.142 | [5] -0.003 | [6] -0.087

STX7 (UniProt O15400)
Sequence of UniProt O15400 (O15400 whole entry, looked up): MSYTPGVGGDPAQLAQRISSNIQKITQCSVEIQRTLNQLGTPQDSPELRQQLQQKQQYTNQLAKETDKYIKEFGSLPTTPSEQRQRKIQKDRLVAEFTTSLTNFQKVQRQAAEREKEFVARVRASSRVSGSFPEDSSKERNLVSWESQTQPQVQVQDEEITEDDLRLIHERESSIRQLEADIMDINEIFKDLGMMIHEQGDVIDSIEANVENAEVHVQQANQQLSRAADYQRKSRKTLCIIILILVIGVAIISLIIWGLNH
inactive: [1] 0.036 | [2] -0.02 | [3] -0.072 | [4] 0.011 | entinostat -0.028 | vorinostat -0.093 | citarinostat -0.002 | silmitasertib 0.017 | [5] -0.006 | [6] 0.079

SLC27A2 (UniProt O14975)
Sequence of UniProt O14975 (O14975 whole entry, looked up): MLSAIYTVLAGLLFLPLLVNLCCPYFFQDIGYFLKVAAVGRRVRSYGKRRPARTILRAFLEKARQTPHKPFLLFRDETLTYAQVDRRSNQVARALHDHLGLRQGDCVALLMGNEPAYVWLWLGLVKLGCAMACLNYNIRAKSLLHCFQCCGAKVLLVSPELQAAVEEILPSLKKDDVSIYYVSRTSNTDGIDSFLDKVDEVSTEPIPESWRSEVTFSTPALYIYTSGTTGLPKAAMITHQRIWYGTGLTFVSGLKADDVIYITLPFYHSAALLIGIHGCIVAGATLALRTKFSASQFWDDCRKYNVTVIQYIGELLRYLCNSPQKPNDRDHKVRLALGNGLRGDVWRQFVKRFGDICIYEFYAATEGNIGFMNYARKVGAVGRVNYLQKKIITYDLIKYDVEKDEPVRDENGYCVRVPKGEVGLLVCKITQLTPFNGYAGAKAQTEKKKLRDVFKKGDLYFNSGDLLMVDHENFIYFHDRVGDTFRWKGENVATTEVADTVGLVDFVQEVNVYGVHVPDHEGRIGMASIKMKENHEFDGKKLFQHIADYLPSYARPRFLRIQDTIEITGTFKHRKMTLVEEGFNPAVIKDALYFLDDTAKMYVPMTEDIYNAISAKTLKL
inactive: [1] -0.068 | [2] -0.091 | [3] 0.007 | [4] -0.047 | entinostat -0.023 | vorinostat -0.053 | citarinostat 0.059 | silmitasertib 0.083 | [5] 0.247 | [6] -0.035

SLC38A9 (UniProt Q8NBW4)
inactive: [1] -0.129 | [2] 0.009 | [3] -0.113 | [4] -0.025 | entinostat 0.034 | vorinostat 0.007 | citarinostat 0.004 | silmitasertib 0.035 | [5] -0.044 | [6] -0.043

SPAG9 (UniProt O60271)
Sequence of UniProt O60271 (O60271 whole entry, looked up): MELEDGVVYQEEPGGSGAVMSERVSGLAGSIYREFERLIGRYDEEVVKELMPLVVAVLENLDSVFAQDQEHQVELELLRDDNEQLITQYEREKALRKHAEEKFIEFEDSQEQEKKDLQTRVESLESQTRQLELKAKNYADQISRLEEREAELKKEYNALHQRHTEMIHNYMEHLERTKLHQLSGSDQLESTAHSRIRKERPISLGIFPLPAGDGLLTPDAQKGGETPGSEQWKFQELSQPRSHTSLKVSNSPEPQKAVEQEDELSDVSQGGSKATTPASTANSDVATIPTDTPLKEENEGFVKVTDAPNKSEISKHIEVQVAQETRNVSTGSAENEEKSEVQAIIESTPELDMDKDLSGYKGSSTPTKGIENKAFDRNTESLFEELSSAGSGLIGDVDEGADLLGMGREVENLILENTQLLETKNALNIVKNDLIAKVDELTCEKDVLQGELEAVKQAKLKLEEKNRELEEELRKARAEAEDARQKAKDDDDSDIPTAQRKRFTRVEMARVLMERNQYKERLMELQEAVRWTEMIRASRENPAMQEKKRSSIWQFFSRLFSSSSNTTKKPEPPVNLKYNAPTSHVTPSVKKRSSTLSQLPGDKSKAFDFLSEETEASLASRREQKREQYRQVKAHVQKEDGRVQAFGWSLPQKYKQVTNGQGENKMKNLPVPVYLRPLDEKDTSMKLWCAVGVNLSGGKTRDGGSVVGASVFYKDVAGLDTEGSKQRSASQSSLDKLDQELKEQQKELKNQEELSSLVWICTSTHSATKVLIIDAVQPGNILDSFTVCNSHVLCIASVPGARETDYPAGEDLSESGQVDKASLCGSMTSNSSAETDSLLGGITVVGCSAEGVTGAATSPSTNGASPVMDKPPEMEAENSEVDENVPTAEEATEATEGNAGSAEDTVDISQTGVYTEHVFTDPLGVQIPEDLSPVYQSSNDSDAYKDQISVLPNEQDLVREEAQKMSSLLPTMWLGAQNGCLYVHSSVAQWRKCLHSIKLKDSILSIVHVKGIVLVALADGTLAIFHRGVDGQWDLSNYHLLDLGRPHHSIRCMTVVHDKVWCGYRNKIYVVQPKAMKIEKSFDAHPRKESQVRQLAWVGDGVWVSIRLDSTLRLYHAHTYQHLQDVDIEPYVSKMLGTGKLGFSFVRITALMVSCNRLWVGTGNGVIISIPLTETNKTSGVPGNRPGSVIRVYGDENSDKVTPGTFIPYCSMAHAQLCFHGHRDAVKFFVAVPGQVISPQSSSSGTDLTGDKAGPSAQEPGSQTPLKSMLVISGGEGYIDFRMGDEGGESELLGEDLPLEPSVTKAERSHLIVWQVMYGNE
inactive: [1] -0.042 | [2] -0.13 | [3] -0.123 | [4] -0.055 | entinostat 0.034 | vorinostat 0.023 | citarinostat 0.01 | silmitasertib 0.038 | [5] -0.014 | [6] -0.024

SLC30A7 (UniProt Q8NEW0)
inactive: [1] -0.035 | [2] 0.013 | [3] -0.276 | [4] -0.178 | entinostat 0.024 | vorinostat -0.024 | citarinostat -0.028 | silmitasertib 0.039 | [5] 0.025 | [6] -0.032

SNUPN (UniProt O95149)
inactive: [1] -0.031 | [2] -0.06 | [3] -0.095 | [4] -0.063 | entinostat 0.06 | vorinostat 0.027 | citarinostat -0.082 | silmitasertib 0.027 | [5] -0.077 | [6] 0.071

SMDT1 (UniProt Q9H4I9)
Sequence of UniProt Q9H4I9 (Q9H4I9 whole entry, looked up): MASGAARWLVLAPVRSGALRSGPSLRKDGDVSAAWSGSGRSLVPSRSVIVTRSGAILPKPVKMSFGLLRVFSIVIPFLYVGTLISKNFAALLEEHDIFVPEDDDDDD
inactive: [1] -0.062 | [2] 0.032 | [3] -0.061 | [4] -0.039 | entinostat 0.01 | vorinostat -0.038 | citarinostat 0.002 | silmitasertib 0.041 | [5] -0.011 | [6] -0.001

SLC30A10 (UniProt Q6XR72)
active: [6] -0.432
inactive: [1] -0.035 | [2] 0.088 | [3] 0.084 | [4] 0.133 | entinostat -0.003 | vorinostat -0.215 | citarinostat -0.008 | silmitasertib -0.05 | [5] -0.005
